Measured values published in PubChem BioAssay (NCATS).
“And” between values parts separate entries of the source, which are not always exact repeats. Identical values can stand only once. Values without a mark were called inactive. Records with an inconclusive call do not appear. A call without a number means that no potency is given here. The source made the active and inactive calls. Unless noted, calls come from the whole dose curve; as a rule, active = well fitted curve in the direction sought with a large enough effect; inconclusive = small, poorly fitted or top-dose-only effect, or another doubt; inactive = no such curve, though single readings can be large; an effect the other way counts as inactive or inconclusive.

Legend:
[1] = AP1 Signaling Pathway (AID 357; active = well fitted curve in either direction with a large enough effect, not every such curve was filed as active;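 note: ME-180 reporter cells stimulated with EGF at its EC50 level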); conditions: ME-180 AP-1-bla reporter, EGF-induced, beta-lactamase ratio, 5 h; at 7.69 µM (top of the series) unless noted
Summary of the method: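 Beta-lactamase reporter under AP-1 response element, ME-180 background. Stimulus: EC50 EGF. Compound exposure 5 h, 37 °C. Detection: CCF4, 2.5 h RT, 460/530 nm. Values: AC50 from titration.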

[2] = molecular target: Cytochrome P450 1A2 (Homo sapiens) (UniProt P05177); test: p450-cyp1a2 (AID 410; calls by dose curve; note: potency is the fitted concentration of half-maximal effect)
Summary of the method: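 20nM CYP1A2, 100uM Luciferin-ME (=Km), 100mM KPO4; cpd 10 min RT; +NADPH regen, 60 min RT; stop/detect 20 min; luminescence. Normalized to furafylline 57 uM = full inhibition.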

[3] = NFAT Signaling Pathway (AID 444; active = well fitted curve in either direction with a large enough effect, not every such curve was filed as active;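 note: carbachol stimulus at about its EC50 of 1 µM final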); conditions: Jurkat NFAT-bla M1, carbachol, beta-lactamase ratio, 5 h; at 7.69 µM (top of the series) unless noted
Summary of the method: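 Jurkat cells with NFAT-driven β-lactamase reporter and co-expressed M1 receptor, stimulated with carbachol (final 1 uM, ~EC50), compound titration, 5 h at 37 °C. CCF4 loaded 1 h at RT; 460/530 nm ratio gave %activity and AC50.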

[4] = Stat Signaling Pathway (AID 446; active = well fitted curve in either direction with a large enough effect, not every such curve was filed as active;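 note: ME-180 cervical cancer cells given 40 pM IL-6 alongside compound; SIE-controlled beta-lactamase reporter measured as 460/530 nm FRET emission ratio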); conditions: ME-180 (cervical carcinoma) SIE beta-lactamase reporter, IL-6 stimulated, 5 h; at 7.69 µM (top of the series) unless noted
Summary of the method: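 Compound effects on IL-6-induced STAT reporter activity were measured in ME-180 cells. After overnight culture, cells were co-treated with 40 pM IL-6 for 5 hrs before beta-lactamase substrate loading at room temperature.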

[5] = molecular target: Glucocorticoid receptor (Homo sapiens) (UniProt P04150); test: GR-GFP Redistribution (AID 450;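 active = compounds whose dose series gives a full or clear partial fitted curve of increased nuclear translocation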; note: potency is the fitted concentration of half-maximal effect); conditions: U2OS GR-GFP nuclear translocation, laser cytometry, 2 h
[6] = molecular target: Glucocorticoid receptor (Homo sapiens) (UniProt P04150); test: GR-EFC Redistribution (AID 451; calls by dose curve; note: potency is the fitted concentration of half-maximal effect); conditions: CHO-K1 GR-EFC translocation, beta-gal luminescence, 2 h
Summary of the method: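 CHO-K1 cells expressing nuclear EA and GR-ED fragments of b-gal; compounds titrated up to 46 uM final, 2 h at 37 C. GR nuclear translocation read as complemented b-gal luminescence after 1 h RT detection.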

[7] = molecular target: Mitogen-activated protein kinase 10 (Mus musculus) (UniProt Q61831); test: JNK3 AlphaScreen Assay (AID 530; active = well fitted curve in either direction with a large enough effect, not every such curve was filed as active;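 note: kinase came from lysate of stimulated human HepG2 cells; signal reports phosphorylation of biotinylated GST-cJun 1-79 at Ser73 with 10 µM ATP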)
Summary of the method: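 HepG2 lysate (IL-1b/TNFa pre-activated) + biotin-GST-cJun 1-79 + anti-pSer73 cJun; cpd titration, 15 min RT; ATP 10 uM start; Tris pH 7.6, MgCl2, DTT, vanadate; beads in EDTA buffer; AlphaScreen.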

[8] = molecular target: 3',5'-cyclic-AMP phosphodiesterase 4B (Homo sapiens) (UniProt Q07343); test: qHTS Assay for Inhibitors of PDE-IV (AID 607; active = well fitted activation curve with a large enough effect in the main read-out, with a control signal flat, not every such curve was filed as active)
Summary of the method: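 ACTOne HEK293 cells carry a modified cAMP-gated CNG channel and express endogenous PDE4; plated 1000 cells/well, compounds up to 22.9 uM final. Membrane-potential dye fluorescence (ex 535/em 590) was read; parental cells received 10 uM forskolin + 100 uM RO 20-1724.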

[9] = molecular target: Guanine nucleotide-binding protein G(i) subunit alpha-1 (Homo sapiens) (UniProt P63096); test: qHTS Assay for Inhibitors of RGS12 GoLoco Motif Activity (Green Fluorophore) (AID 879);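 note: negative values mean loss of peptide binding seen as reduced polarization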
Summary of the method: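 A drop in FITC polarization marked displacement of the FITC-tagged RGS12 GoLoco peptide (10 nM) from Gαi1 (50 nM). Compounds were incubated 10 min at room temperature in Tris pH 7.5 buffer containing 150 mM NaCl, 0.1 mM GDP and 0.05% NP40; unlabeled peptide titration served as control.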

[10] = molecular target: Cytochrome P450 3A4 (Homo sapiens) (UniProt P08684); test: qHTS Assay for Activators of Cytochrome P450 3A4 (AID 885); note: nearly all actives have a fitted effect of over 65% in size
Summary of the method: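 CYP3A4 activity: Luciferin-PPXE O-dealkylation, 25uM substrate, 200mM KPO4, RT throughout. Read-out is luciferase luminescence; higher values reflect activation.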

[11] = molecular target: Muscarinic acetylcholine receptor M1 (Rattus norvegicus) (UniProt P08482); test: qHTS Assay for Antagonists of Acetylcholine Muscarinic M1 Receptor: Kinetic Measurement of Intracellular Calcium Response (AID 943);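 note: Fluo-4 calcium signal as peak divided by basal fluorescence over 4 min; nearly all actives have a fitted effect of over 75% in size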
Summary of the method: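 Read-out: peak over basal Fluo-4 fluorescence, kinetic at 1 Hz for 4 min after EC80 carbachol (100 nM final). Rat M1-CHO cells, dye loaded 1 h at 37C, compound added 10 min before agonist.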

[12] = molecular target: Pyruvate kinase (Leishmania mexicana) (UniProt Q27686); test: qHTS Validation Assay for Inhibitors of Leishmania Mexicana Pyruvate Kinase (AID 945)
Summary of the method: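 Luminescent ATP detection (PKLight) after a 1 h room-temperature reaction of 0.2 nM LmPYK E451W mutant with 0.5 mM PEP and 0.1 mM ADP at pH 7.2. Activity is normalized to DMSO-only control wells.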

[13] = molecular target: Pyruvate kinase PKM (Homo sapiens) (UniProt P14618); test: qHTS Assay for Activators of Human Muscle Pyruvate Kinase (AID 954; active = well fitted curve in the direction sought with a large enough effect, not every such curve was filed as active)
Summary of the method: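 A coupled luminescent readout tracked ATP made from ADP by purified PKM2. Final conditions included 0.1 nM enzyme, PEP and ADP at 0.5 and 0.1 mM, pH 7.2 imidazole buffer with BSA, and a one-hour room-temperature reaction.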

[14] = molecular target: Alpha-galactosidase A (Homo sapiens) (UniProt P06280); test: Counterscreen for Glucocerebrosidase Inhibitors: qHTS Assay for Human alpha-Galactosidase at pH 4.5 (AID 992)
Summary of the method: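 Citrate buffer pH 4.5, Tween-20 0.005%. Enzyme 2 nM, substrate 80 uM, 20 min RT. Stop pH 10. Fluorescence Ex 365/Em 440. AC50 by Hill fit.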

[15] = molecular target: alpha-glucosidase (Oryza sativa, rice) (UniProt Q653V4); test: Counterscreen for Glucocerebrosidase Inhibitors: qHTS Assay for Rice alpha-Glucosidase at pH 5.0 (AID 997)
Summary of the method: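 Endpoint fluorogenic assay at pH 5.0: compounds (0.7 nM to 77 uM) titrated against 4 nM rice enzyme and 400 uM 4-MU-alpha-glucoside for 20 min at room temperature; NaOH/glycine stop, read ex 365/em 440 nm, Hill-fitted AC50.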

[16] = molecular target: Cytochrome P450 2D6 (Homo sapiens) (UniProt P10635); test: qHTS Assay for Inhibitors and Substrates of Cytochrome P450 2D6 (AID 891); note: nearly all actives have a fitted effect of over 60% in size; note: potency is the fitted concentration of half-maximal effect;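 for activity change, negative = inhibition: luciferin methyl ether substrate demethylated by CYP2D6 with NADPH regeneration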
Summary of the method: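 Luminescent read-out of luciferin formed by 5 nM human CYP2D6 demethylating 30 uM Luciferin-ME EGE (Km level) over 60 min at room temperature after NADPH regeneration addition. Data normalized to full inhibition by 1.43 uM quinidine.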

[17] = molecular target: Cytochrome P450 2C19 (Homo sapiens) (UniProt P33261); test: qHTS Assay for Inhibitors and Substrates of Cytochrome P450 2C19 (AID 899); note: nearly all actives have a fitted effect of over 60% in size
Summary of the method: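 Signal comes from luciferase acting on luciferin released by CYP2C19-mediated hydroxylation of Luciferin-H EGE, 10uM (KM). Assay mix: 5nM enzyme, 50mM KPO4; 60 min at 37C with NADPH regeneration. Data normalized against 57uM ketoconazole.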

[18] = qHTS Assay for Identification of Small Molecule Agonists for Thrombopoietin (TPO) Signaling Pathway (AID 917)
Summary of the method: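 Human TPO receptor–transfected Ba/F3 cells (murine, IL-3-dependent) in IL-3-deficient medium; compounds plus TPO at EC50, 26 pM final; 24 hrs, 37 C; GpIIb-luciferase luminescence after 10 min RT detection.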

[19] = molecular target: Muscarinic acetylcholine receptor M1 (Rattus norvegicus) (UniProt P08482); test: qHTS Assay for Antagonists of Acetylcholine Muscarinic M1 Receptor: Measurement of IP-One Response (AID 944); note: nearly all actives have a fitted effect of over 75% in size
Summary of the method: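 Read-out: HTRF competition between d2-IP1 and Eu-cryptate anti-IP1 antibody, emission 620 and 665 nm. Stimulus was carbachol, EC80 (200 nM), for 30 min in M1-CHO cells (rat receptor), after 10 min compound pre-treatment.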

Sequence of Glucocorticoid receptor (Homo sapiens) (P04150 whole entry, looked up, the tested form may be a part): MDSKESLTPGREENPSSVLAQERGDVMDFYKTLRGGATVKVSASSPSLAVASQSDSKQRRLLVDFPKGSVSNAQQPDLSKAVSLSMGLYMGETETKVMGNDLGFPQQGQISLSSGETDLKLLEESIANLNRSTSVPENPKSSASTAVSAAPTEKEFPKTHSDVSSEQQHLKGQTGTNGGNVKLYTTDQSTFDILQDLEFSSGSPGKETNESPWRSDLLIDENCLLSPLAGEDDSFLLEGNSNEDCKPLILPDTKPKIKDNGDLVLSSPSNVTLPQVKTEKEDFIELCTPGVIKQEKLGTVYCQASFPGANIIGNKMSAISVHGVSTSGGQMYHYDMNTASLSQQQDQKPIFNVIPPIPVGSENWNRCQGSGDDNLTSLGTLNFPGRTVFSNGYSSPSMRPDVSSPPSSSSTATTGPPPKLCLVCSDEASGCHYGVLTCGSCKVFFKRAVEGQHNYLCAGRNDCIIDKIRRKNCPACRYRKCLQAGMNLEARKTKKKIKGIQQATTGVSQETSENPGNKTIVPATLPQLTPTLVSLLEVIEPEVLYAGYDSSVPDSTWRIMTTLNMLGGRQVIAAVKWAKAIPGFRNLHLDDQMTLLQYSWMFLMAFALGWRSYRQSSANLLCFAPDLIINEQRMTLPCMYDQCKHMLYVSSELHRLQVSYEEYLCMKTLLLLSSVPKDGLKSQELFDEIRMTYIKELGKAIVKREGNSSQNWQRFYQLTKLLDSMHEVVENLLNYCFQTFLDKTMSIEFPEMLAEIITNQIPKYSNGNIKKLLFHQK
Sequence of 3',5'-cyclic-AMP phosphodiesterase 4B (Homo sapiens) (Q07343 whole entry, looked up): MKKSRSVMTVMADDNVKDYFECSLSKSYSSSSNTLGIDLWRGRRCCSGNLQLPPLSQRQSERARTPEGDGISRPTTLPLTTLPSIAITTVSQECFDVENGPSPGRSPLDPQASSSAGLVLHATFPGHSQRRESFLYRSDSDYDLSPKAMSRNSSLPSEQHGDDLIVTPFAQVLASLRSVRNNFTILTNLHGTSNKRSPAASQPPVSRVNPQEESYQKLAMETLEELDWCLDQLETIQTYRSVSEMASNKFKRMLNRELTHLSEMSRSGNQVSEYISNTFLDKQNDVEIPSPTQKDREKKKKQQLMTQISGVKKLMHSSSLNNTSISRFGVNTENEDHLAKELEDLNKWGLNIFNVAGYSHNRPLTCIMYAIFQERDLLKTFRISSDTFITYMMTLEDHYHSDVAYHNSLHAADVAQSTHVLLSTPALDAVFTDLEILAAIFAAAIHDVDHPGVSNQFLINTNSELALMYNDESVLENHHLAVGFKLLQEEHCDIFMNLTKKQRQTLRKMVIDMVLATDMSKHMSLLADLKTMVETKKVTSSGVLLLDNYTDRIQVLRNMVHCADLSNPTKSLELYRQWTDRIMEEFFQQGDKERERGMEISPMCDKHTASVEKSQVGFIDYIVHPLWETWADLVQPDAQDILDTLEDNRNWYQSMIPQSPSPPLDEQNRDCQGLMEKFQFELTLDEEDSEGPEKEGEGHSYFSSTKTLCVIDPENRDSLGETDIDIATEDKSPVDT
Sequence of Pyruvate kinase (Leishmania mexicana) (Q27686 2-499 E452W): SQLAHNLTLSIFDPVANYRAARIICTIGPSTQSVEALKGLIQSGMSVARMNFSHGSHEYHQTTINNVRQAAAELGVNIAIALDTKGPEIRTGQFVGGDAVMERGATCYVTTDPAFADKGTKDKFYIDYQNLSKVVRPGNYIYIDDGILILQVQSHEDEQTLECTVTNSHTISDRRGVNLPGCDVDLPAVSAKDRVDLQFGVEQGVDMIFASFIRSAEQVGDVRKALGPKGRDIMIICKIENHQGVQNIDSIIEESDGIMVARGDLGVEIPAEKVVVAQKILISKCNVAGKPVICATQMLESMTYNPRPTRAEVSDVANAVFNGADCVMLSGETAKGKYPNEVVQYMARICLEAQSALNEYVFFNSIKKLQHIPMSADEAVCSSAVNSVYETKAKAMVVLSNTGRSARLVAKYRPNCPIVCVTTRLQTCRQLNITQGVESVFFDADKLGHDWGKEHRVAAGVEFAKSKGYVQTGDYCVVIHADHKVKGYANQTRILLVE
Sequence of Guanine nucleotide-binding protein G(i) subunit alpha-1 (Homo sapiens) (P63096 whole entry, looked up): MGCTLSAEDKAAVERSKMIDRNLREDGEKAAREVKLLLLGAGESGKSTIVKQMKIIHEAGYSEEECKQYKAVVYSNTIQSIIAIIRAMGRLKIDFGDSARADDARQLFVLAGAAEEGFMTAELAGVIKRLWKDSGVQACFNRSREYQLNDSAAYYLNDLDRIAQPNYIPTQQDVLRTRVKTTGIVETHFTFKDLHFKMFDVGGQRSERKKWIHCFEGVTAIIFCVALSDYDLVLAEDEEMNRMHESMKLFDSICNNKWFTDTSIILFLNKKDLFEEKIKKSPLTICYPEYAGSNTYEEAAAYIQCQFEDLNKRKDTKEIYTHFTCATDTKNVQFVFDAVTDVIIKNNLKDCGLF
Sequence of Pyruvate kinase PKM (Homo sapiens) (P14618 whole entry, looked up): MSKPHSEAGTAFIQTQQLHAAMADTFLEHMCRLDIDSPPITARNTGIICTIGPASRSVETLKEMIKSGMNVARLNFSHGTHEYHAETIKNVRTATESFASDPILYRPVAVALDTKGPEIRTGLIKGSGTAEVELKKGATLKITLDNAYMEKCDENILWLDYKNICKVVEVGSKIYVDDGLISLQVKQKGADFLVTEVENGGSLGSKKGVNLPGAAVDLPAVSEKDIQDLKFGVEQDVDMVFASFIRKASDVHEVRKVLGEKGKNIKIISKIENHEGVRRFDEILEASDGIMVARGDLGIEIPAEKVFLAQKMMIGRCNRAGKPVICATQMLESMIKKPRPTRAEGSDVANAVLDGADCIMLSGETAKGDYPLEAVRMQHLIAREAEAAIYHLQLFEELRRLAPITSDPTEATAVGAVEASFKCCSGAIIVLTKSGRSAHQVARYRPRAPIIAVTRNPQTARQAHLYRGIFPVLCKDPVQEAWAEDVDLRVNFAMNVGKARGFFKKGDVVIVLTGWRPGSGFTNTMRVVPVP
Sequence of Cytochrome P450 1A2 (Homo sapiens) (P05177 whole entry, looked up): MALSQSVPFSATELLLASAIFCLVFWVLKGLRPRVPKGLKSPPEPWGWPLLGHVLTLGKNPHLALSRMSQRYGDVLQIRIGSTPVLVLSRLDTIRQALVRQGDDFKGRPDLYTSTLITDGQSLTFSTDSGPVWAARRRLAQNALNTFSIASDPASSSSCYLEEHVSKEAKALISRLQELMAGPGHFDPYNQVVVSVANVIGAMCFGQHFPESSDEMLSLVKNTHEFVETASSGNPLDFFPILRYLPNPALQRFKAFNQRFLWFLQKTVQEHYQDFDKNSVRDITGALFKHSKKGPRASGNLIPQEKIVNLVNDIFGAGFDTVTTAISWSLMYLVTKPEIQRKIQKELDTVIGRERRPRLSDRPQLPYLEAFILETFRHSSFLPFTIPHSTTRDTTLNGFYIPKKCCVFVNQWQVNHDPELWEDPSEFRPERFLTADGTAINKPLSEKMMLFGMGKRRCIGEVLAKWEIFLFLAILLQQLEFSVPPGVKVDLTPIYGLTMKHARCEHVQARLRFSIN
Sequence of Alpha-galactosidase A (Homo sapiens) (P06280 whole entry, looked up): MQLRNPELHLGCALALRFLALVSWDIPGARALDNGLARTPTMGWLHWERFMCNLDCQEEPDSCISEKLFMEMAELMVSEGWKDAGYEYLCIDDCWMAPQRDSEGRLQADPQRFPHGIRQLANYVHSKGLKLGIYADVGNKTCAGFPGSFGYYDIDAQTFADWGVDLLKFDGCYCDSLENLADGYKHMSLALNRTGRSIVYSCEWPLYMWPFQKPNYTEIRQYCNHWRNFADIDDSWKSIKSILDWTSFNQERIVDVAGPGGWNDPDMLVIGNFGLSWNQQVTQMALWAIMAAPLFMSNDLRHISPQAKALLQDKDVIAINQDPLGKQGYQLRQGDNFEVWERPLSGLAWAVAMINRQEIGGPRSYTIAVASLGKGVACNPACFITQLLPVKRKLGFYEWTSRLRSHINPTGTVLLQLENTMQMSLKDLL
Sequence of Muscarinic acetylcholine receptor M1 (Rattus norvegicus) (P08482 whole entry, looked up): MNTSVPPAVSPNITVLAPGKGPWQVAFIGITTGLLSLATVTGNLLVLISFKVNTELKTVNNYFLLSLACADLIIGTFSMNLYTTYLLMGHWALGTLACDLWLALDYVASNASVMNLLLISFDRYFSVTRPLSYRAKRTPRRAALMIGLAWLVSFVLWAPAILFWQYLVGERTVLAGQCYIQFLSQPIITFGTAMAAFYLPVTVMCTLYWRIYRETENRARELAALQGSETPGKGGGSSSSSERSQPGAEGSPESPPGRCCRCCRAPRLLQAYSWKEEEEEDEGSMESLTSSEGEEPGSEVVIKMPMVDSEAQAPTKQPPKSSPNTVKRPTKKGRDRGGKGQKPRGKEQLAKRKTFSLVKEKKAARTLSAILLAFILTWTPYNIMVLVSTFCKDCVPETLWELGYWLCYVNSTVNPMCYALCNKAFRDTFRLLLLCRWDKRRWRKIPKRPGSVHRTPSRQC
Sequence of Cytochrome P450 2D6 (Homo sapiens) (P10635 whole entry, looked up): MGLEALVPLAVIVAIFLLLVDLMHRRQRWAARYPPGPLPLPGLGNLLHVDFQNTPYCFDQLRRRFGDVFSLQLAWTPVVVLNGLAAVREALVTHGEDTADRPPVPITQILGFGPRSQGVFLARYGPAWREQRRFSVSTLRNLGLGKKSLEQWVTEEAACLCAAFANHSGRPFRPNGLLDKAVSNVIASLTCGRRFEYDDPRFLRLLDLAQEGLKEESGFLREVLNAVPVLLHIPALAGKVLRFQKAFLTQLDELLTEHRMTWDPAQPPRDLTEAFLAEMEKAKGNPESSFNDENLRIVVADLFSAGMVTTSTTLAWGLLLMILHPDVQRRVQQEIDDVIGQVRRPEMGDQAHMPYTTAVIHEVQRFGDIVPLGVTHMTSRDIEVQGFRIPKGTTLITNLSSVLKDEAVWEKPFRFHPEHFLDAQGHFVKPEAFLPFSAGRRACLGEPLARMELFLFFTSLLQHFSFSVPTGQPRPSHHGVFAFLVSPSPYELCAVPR

Row | Structure (SMILES) | activity change, negative = inhibition [1] | Potency [2] | activity change, negative = inhibition [3] | activity, negative = inhibition [4] | Potency [5] [µM] | Potency [6] [µM] | Potency [7] | Potency [8] | outcome [9] | Potency [10] | Potency [11] | outcome [12] | outcome [13] | outcome [14] | Potency [15] | Potency [16] | Potency [17] | outcome [18] | Potency [19]
1 | CN1CC[C@@]2(CCN3CCc4c(oc5ccccc45)[C@@H]3C2)N(C)C1=O | 18% [at 38 µM] | inactive | -21.7% [at 38 µM] | -5.91% [at 38 µM] | > 46 | > 46 | inactive | inactive | inactive | inactive | inactive | inactive | inactive | inactive | inactive | – | – | – | –
2 | CSc1nc(N)c2ncn([C@@H]3O[C@@H](COP(=O)(O)OP(=O)(O)OP(=O)(O)O)[C@@H](O)[C@H]3O)c2n1 | 18.4% [at 38 µM] | inactive | 0.479% [at 38 µM] | -1.18% [at 38 µM] | > 46 | > 46 | inactive | inactive | inactive | – | – | inactive | inactive | inactive | inactive | inactive | inactive | inactive | inactive
3 | CCCCCCCCCC[Si](C)(C)CCC(=O)N[C@@H](Cc1ccc(C)cc1)c1ccccc1 | 20.2% [at 38 µM] | 31.6 µM (active) | -7.96% [at 38 µM] | -5.69% [at 38 µM] | > 46 | > 46 | inactive | inactive | inactive | – | – | inactive | inactive | inactive | inactive | – | inactive | – | inactive
4 | Nc1ccc(CCNc2ncnc3c2ncn3[C@@H]2O[C@@H](CO)[C@H](O)[C@@H]2O)cc1 | -2.21% [at 38 µM] | inactive | 3.61% [at 38 µM] | 17.4% [at 38 µM] | > 46 | > 46 | inactive | inactive | inactive | inactive | inactive | inactive | inactive | inactive | inactive | – | – | inactive | –
5 | CN1CCc2cc(Cl)c(O)cc2[C@H](c2ccccc2)C1 | 15.7% [at 38 µM] | 31.6 µM (active) | -3.81% [at 38 µM] | 19.6% [at 38 µM] | > 46 | > 46 | inactive | inactive | inactive | – | – | inactive | inactive | inactive | inactive | 631 nM (active) | – | – | inactive
6 | CC(C)C[C@H](NC(=O)[C@@H](O)[C@@H](N)Cc1ccccc1)C(=O)O | 16.3% [at 38 µM] and 2.81% [at 38 µM] | inactive | -15.3% [at 38 µM] and -3.04% [at 38 µM] | 25.1% [at 38 µM] and 3.44% [at 38 µM] | > 46 | > 46 | inactive | inactive | inactive | – | – | inactive | inactive | inactive | inactive | – | – | inactive | inactive
